According to PubChem BioAssay (NCI):
The panel holds about 83,000 compounds, 20% with a hit somewhere; the sample as a whole holds those more often.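 Testing used 96-well plates and a 48-hour single-concentration exposure. Example: -40 means 40% of the starting cells died.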 Values without a mark were called inactive. Active and inactive are the calls of the source. Rule for the calls: active = growth percent below 10; inactive = the rest.

Experiments:
Assay in all cases: NCI-60 one-dose screen, 48 h (100 = growth as untreated, 0 = no growth, -100 = all killed)
Conditions in all cases: 10 µM unless noted
T-47D breast = test system: T-47D breast
BT-549 breast = test system: BT-549 breast
MDA-MB-435 melanoma = test system: MDA-MB-435 melanoma
SW-620 colon = test system: SW-620 colon
MCF7 breast = test system: MCF7 breast
HCT-116 colon = test system: HCT-116 colon
HCC-2998 colon = test system: HCC-2998 colon
KM12 colon = test system: KM12 colon

SMILES | growth (T-47D breast) | growth (BT-549 breast) | growth (MDA-MB-435 melanoma) | growth (SW-620 colon) | growth (MCF7 breast) | growth (HCT-116 colon) | growth (HCC-2998 colon) | growth (KM12 colon)
CN1CCOCCOCCOc2ccccc2NC(=O)c2nc(cnc2N)-c2ccc(cc2)S1(=O)=O | 80.1% | 48.1% | 58.3% | 48.7% | 31.1% | 29.1% | 32.2% | 33.3%
CC#CC#Cc1cccc(=O)o1 | 59.9% | 38.1% | 15.2% | 27.3% | 29% | 30.9% | 95.8% | 58.8%
CCNS(=O)(=O)c1ncnc2nc[nH]c12 | 104% | 129% | 101% | 101% | 102% | 117% | 114% | 119%
CCCCNc1ccc2c3c1cccc3c(=O)n1c3ccccc3nc21 | 35.7% | 98.2% | 111% | 86.4% | 10.3% | 86.7% | 74% | 77.7%
Cc1cc2cc3cc(C)c(N(C)C)cc3[n+](C)c2cc1N(C)C | 16.4% | -28.7% (active) | 35.3% | 14.6% | 14% | 12.6% | 25.6% | 3.5% (active)
O=C(COCc1c(-c2ccccc2)no[n+]1[O-])Nc1ccc(C(=O)/C=C/c2ccc3c(c2)OCO3)cc1 | 94.1% | 96% | 95.3% | 105% | 92.2% | 73.1% | 102% | 104%
O=C(CN1CCN(c2cc3c(cc2F)c(=O)c(C(=O)N/N=C/c2ccccc2)cn3C2CC2)CC1)N/N=C\c1ccccc1 | 92% | 65.2% | 78.6% | 87.8% | 53.2% | 70.7% | 91% | 71.1%
O=C(/C=C/c1cccc(Br)c1)c1ccccc1 | 52% | 76.6% | 80.9% | 69.9% | 12.6% | 47.1% | 96.4% | 70.9%
Nc1ccc2c(c1)C(=O)NC2=O | 93.5% | 117% | 92.2% | 94.8% | 96.5% | 97.8% | 95.2% | 98.8%
COc1cc2c(=O)n(CC3CCCCC3)c3c4cc[nH]c4ncc3c2cc1OC | 44.9% | 25.9% | 55.3% | 30.3% | 19.8% | 28.9% | 62.3% | 19%
COc1ccc(-c2nc(Nc3cc(C)[nH]n3)c3ccccc3n2)cc1 | 28.6% | 51.7% | 26.6% | 35.4% | 22.1% | 29.5% | 74.2% | 18.3%
CCCC(=O)Oc1ccc(/C(=C(/CC)Cc2ccccc2)c2ccc(OCCN3CCCC3)cc2)cc1 | 48.9% | 85.3% | 57.1% | 80.5% | 24.9% | 68.7% | 42.6% | 70.8%
CCCCCCCCCc1cc(CN2CCCCC2)c(O)c(CN2CCCCC2)c1 | 19.8% | 70.1% | 78.4% | 69.8% | 44% | 39.1% | 68.2% | 50.6%
CN(C)C(=O)c1cc2cnc(Nc3ccc(-c4csc5c(=O)cc(N6CCNCC6)oc45)cc3)nc2n1C1CCCC1 | 52.1% | 46.2% | 38.2% | 0.864% (active) | 3.93% (active) | 4.23% (active) | -0.6% (active) | 13.8%
Nc1nc(SCc2ccccc2)c2ncn(C3CCCC3)c2n1 | 98.7% | 116% | 104% | 102% | 91.7% | 107% | 107% | 113%
O=C(O)c1ccccc1Nc1cccc(S(F)(F)(F)(F)F)c1 | 85.8% | 106% | 101% | 94% | 93.1% | 98.3% | 108% | 100%

SMILES | growth (T-47D breast) | growth (BT-549 breast) | growth (MDA-MB-435 melanoma) | growth (SW-620 colon) | growth (MCF7 breast) | growth (HCT-116 colon) | growth (HCC-2998 colon) | growth (KM12 colon)
O=S(=O)(Nc1ccc(F)c(Cl)c1)c1ccc(-c2cnc(C3CC3)o2)cc1 | 27.4% | 36.3% | 2.08% (active) | 17.3% | 15.5% | 19.7% | 32% | 30.8%
CCCCN(CC)CCCCCCCCCCN1CCCc2cc(OC)ccc21 | 93.6% | 89.3% | 14.5% | 22.7% | 99% | 69.7% | -26% (active) | -1.91% (active)
CC(=O)OC1Oc2cc(C)c(C)cc2-c2oc(=O)c(-c3cc4ccc(N(C)C)cc4oc3=O)cc21 (stereo unspecified) | 26.3% | 59.3% | 72.6% | 104% | 78.6% | 48.3% | 106% | 94.5%
O=C(CO[N+](=O)[O-])Nc1ccc(C(=O)/C=C/c2ccc(Cl)cc2)cc1 | 55.5% | 18.9% | -2.76% (active) | -61.8% (active) | 1.64% (active) | -49.2% (active) | -61.3% (active) | -60.6% (active)
CC(C)(C)c1nn(-c2ccccc2)c2c1CC1(CN2Cc2ccc3c(c2)OCO3)C(=O)c2ccccc2C1=O | 94.6% | 101% | 106% | 101% | 97.9% | 88.9% | 96.9% | 105%
CCn1cc2c(cc1=O)-c1nc3ccccc3c3ccnc(c13)C2=O | 56.8% | 86.2% | 63.3% | 45.8% | 29.6% | 50% | 78.8% | 78.7%
COC1/C=C\OC2(C)Oc3c(C)c(O)c4c(O)c(c(CN(C)CCO)c(O)c4c3C2=O)NC(=O)/C(C)=C\C=C/C(C)C(O)C(C)C(O)C(C)C(OC(C)=O)C1C (stereo unspecified) | 89.3% | 105% | 111% | 105% | 91.6% | 107% | 121% | 106%
Nc1c(C(=O)Nc2cccc3c2OCCO3)sc2nc3c(cc12)CN(Cc1ccccc1)CC3 | 68.2% | 69.7% | 6.47% (active) | 47.6% | 28.3% | 45.4% | 101% | 59.4%
c1ccc2sc(SCCCn3ccnc3)nc2c1 | 75.5% | 96.8% | 97.6% | 97.4% | 88.1% | 92.5% | 94.1% | 97.8%
O=[N+]([O-])c1cccc(-c2nc3sccn3c2-c2ccnc(NCCCNS(=O)(=O)c3ccc(F)cc3)n2)c1 | -12.1% (active) | -12.1% (active) | 1.66% (active) | 18.3% | -8.37% (active) | 4.43% (active) | 58.3% | 0.995% (active)
O=C(O)c1cccc2c1-c1ccccc1C2=O | 93.1% | 85.8% | 97.7% | 95.7% | 92.3% | 92.6% | 99% | 97.9%
C/C=C/C(N)=O | 115% | 99.7% | 96.4% | 96.8% | 92.1% | 98.4% | 109% | 103%
CCCCNC(=O)NS(=O)(=O)c1ccc(N2N=C(c3cc(C)ccc3C)CC2c2cc(OC)c(OC)c(OC)c2)cc1 (stereo unspecified) | 38.4% | 20.6% | -46.2% (active) | 66.6% | 24.4% | 32.3% | -1.57% (active) | 46.1%
COc1ccc(C/C(C)=C(\c2ccc(Cl)cc2)c2ccc(OCCN3CCCCCC3)cc2)cc1 | 56.8% | 94.9% | 88.7% | 58.4% | 62.7% | 56.5% | 83.1% | 73.9%
O=c1c2cccc3c(Nc4c(F)cccc4F)ccc(c32)c2nc3ccccc3n12 | 52.7% | 98.7% | 111% | 102% | 20.4% | 98.4% | 72.7% | 78.9%
CCOC(=O)C(C#N)C1CCCCC1 (stereo unspecified) | 91.1% | 90.1% | 97.6% | 106% | 123% | 99.4% | 102% | 107%
